Compound activity from PubChem.
An excerpt weighted towards active compounds, which were near 2.4% of everything screened.
CRFR2-BP ag: agonists of CRF-BP/CRF-R2 complex, primary screen, cell-based, HEK293, calcium dye fluorescence, uHTS; CRF-binding protein / CRF receptor 2 complex (human); calcium dye fluorescence (FLIPR); percent of saturating CRF peptide response; activation, % at 13.2 µM; 350,000 tested, 0.46% active; AID 588473, 2011;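 active = activation of at least 50%, plus an integration ratio under a set limit after plate pattern correction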;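 also: plate controls were neutral control wells without compound for no effect and CRF at EC100 for full effect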
TMEM16A inh: TMEM16A chloride channel inhibitors, primary screen, cell-based, HTS | Anoctamin-1 (Mus musculus), Q8BHY3 | HEK293 TMEM16A/YFP iodide influx fluorescence, ionomycin | normalized B-score (activity score, 25-100; higher = stronger inhibition) at 10 µM | 310,000 tested, 1.2% active | AID 588511, 2011;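 active = ratio plate-corrected score three or more library SD toward inhibition, starting fluorescence score within five deviations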;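 also: score derived from kinetic fluorescence span divided by baseline fluorescence per well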
Target sequence (Q8BHY3 whole entry, looked up): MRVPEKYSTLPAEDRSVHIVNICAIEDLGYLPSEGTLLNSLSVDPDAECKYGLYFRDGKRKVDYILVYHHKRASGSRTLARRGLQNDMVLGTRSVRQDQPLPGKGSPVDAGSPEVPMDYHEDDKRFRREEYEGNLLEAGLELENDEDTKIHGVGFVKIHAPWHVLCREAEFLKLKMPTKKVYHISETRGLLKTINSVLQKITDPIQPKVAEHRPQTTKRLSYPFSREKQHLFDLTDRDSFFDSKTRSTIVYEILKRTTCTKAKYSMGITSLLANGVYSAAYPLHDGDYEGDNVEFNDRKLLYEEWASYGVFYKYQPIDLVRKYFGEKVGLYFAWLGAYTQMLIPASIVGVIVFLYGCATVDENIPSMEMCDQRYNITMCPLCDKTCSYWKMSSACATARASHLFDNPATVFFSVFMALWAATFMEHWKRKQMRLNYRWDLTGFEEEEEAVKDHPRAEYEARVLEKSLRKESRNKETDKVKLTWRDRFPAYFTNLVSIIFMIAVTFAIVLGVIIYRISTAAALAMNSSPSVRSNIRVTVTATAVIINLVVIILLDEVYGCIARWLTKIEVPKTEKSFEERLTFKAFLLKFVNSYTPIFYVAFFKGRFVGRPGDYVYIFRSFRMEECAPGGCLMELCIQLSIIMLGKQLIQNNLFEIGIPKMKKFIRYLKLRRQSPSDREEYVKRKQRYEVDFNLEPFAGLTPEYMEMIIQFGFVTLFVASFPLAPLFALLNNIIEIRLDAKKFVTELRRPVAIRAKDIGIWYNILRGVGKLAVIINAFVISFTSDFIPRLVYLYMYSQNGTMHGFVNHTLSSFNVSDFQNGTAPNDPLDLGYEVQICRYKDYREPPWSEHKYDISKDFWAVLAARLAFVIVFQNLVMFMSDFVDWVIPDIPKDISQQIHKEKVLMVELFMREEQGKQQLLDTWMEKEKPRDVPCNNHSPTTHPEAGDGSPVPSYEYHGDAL
Cardiac RTF inh: cardiac RTF calcium sensitivity inhibitors, primary screen, biochemical, IANBD-TnC fluorescence, EC70 calcium; 340,000 tested, 0.12% active; inhibition, % at 7.15 µM; Troponin I, cardiac muscle (Homo sapiens) + Troponin T, cardiac muscle (Homo sapiens) + …; IANBD-labeled cardiac RTF, Ca2+ fluorescence;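 active = inhibition above the mean inhibition of all tested compounds plus 3 SD, cut at about 17% in these data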;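 also: assay run at fixed EC70 calcium of 1.6 mM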
RTF Ca sens act: cardiac RTF calcium sensitivity activators, primary screen, biochemical, IANBD-TnC fluorescence, EC20 calcium; 340,000 tested, 0.24% active; IANBD-labeled TnC RTF fluorescence at EC20 calcium; 0% EC20 calcium, 100% full calcium; activation, % at 7.2 µM; Troponin I, cardiac muscle (Homo sapiens) + Troponin T, cardiac muscle (Homo sapiens) + …;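 active = activation above the mean over all tested compounds plus 3 SD, cut at about 30% in these data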;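 also: rise in fluorescence read as greater calcium sensitivity of cardiac thin filaments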
TMEM16A act: TMEM16A chloride channel activators or potentiators, primary screen, cell-based, HTS; B-score at 10 µM; Anoctamin-1 (Mus musculus), Q8BHY3; HEK293 TMEM16A/YFP-H148Q/I152L, iodide quench fluorescence; hits give low values; 340,000 tested, 0.3% active; AID 623877, 2012;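 active = fluorescence-ratio B-score plate-corrected deviation score at least 3 library SD below zero, with starting fluorescence score within 5 deviations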;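 also: channel opened by trigger with iodide after compound preincubation; score built on the fluorescence ratio of max minus min over baseline; more negative score means more quench and so TMEM16A activation or potentiation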
CRFR2-BP antag: antagonists of CRF-BP/CRF-R2 complex, primary screen, cell-based, HEK293, calcium dye fluorescence, uHTS. AID 588475, 2011. inhibition, % at 11.8 µM. 350,000 tested, 0.59% active. CRF-induced calcium fluorescence;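 active = inhibition of the ligand-induced calcium signal above about 50% at the single tested concentration, limit read from the data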
* hit, by the source's call; i = inactive; . = no result shown; + = active, no number.

SMILES | CRFR2-BP ag | TMEM16A inh | Cardiac RTF inh | RTF Ca sens act | TMEM16A act | CRFR2-BP antag
Cc1ccc(S(=O)(=O)Nc2cc(S(=O)(=O)N3CCOCC3)ccc2NCC2CCCO2)cc1 (configuration not stated) | -1 | . | -2 | -9 | i | 3
COC(=O)c1cc(OC)c(OC)cc1NC(=O)c1c(-c2ccccc2Cl)noc1C | 0 | i | -4 | -5 | i | 63*
Cc1ccc(S(=O)(=O)N(C)c2ccc(C(=O)NC3CCCCC3)cc2)cc1 | 2 | . | . | . | . | -3
COc1ccc2c(c1)[nH]c1c(=O)n(/N=C/C3C(C)C=C(C)CC3C)c(=O)[nH]c12 (configuration not stated) | -3 | i | 8 | 4 | i | 3
COc1ccc2[nH]c3c(N4CCC(O)(c5cccc(C(F)(F)F)c5)CC4)ncnc3c2c1 | -3 | 100* | -3 | 3 | i | -11
CCC1CCCCN1S(=O)(=O)c1ccc(C(=O)Nc2nnc(-c3ccccc3Cl)o2)cc1 (configuration not stated) | 126* | 100* | -2 | 1 | i | -58
COc1ccc(C(=O)CSc2nnc(CNC(=O)c3ccco3)n2C)cc1 | -2 | i | -9 | 4 | i | -2
N#C/C(=C\c1ccc(OCCN2CCOCC2)cc1)C(=O)Nc1ccccc1 | -1 | i | -5 | 1 | i | -16
Cc1cc(C(=O)OCC(=O)Nc2nc(-c3ccccc3)cs2)c(C)o1 | -1 | i | -10 | 10 | i | -45
O=C(Nc1ccccc1Cc1ccccc1)c1ccccc1NS(=O)(=O)c1ccc(Cl)s1 | 35 | 25* | 1 | -2 | i | 105*
C#CCOCCOCCOCCNc1nc(N2CCN(C(=O)[C@H](CCCCN)n3cc([C@@H](N)C(C)CC)nn3)CC2)nc(N2CCN(C(=O)[C@H](Cc3cc4ccccc4[nH]3)n3cc([C@@H](N)CC(C)C)nn3)CC2)n1 (some centres not stated) | 1 | i | -4 | -6 | -18* | 0
CCOC(=O)c1nnn(-c2nonc2N)c1CN1CCCCCC1 | -1 | i | -5 | -5 | i | -5
CCOc1ccccc1N1CCN(C(=O)C2CSC3(C)CCC(=O)N23)CC1 (configuration not stated) | -1 | . | -2 | -4 | i | 72*
COc1ccccc1NS(=O)(=O)c1cccc(NC(=O)c2ccc3ccccc3n2)c1 | 0 | i | 6 | 4 | i | 21
O=C(NNC(=O)c1cccc2ccccc12)c1ccc(-c2ccccc2)cc1 | 1 | i | -2 | 1 | -15* | -1
COc1ccc(CCNC(=O)c2cccc3c2C(=O)N(C2CCCCC2)C3)cc1OC | -2 | i | -7 | 0 | i | 74*
C=CCc1cc(Cl)ccc1OC(=O)Nc1cccc(Cl)c1 | 3 | i | 0 | -6 | i | -1
CCOc1ccc(NC(=S)N(Cc2ccc(N(C)C)cc2)Cc2ccco2)cc1 | -1 | i | -3 | 3 | i | 77*
Cc1cccc(-c2oc3ccccc3c2C#CCCO)c1 | 0 | i | 2 | -2 | i | -11
CCOC1=C/C(=C/c2c(N)n3nc(CC(=O)N4CCCCC4)sc3nc2=O)C=CC1=O | 57* | i | 4 | 2 | i | -68
c1ccc(CNc2nc(N3CCOCC3)nc(N3CCOCC3)n2)cc1 | -1 | i | -7 | 0 | i | 20
O=C(COC(=O)c1ccc(NS(=O)(=O)c2cccs2)cc1)NCc1ccco1 | 0 | i | -3 | -6 | i | 4
COc1ccc(CC(=O)Nc2cccc(-c3nnc(-c4cccc(C)c4)o3)c2)cc1OC | -3 | 100* | -10 | 6 | i | -1
CCOc1ccc(NC(=O)COC(=O)c2ncc(Cl)c(Cl)c2Cl)cc1 | 2 | i | -9 | 1 | i | -10
N#Cc1c(-c2ccc(Cl)cc2)n(O)c2ccccc12 | 57* | . | -2 | -7 | i | 63*
SMILES | CRFR2-BP ag | TMEM16A inh | Cardiac RTF inh | RTF Ca sens act | TMEM16A act | CRFR2-BP antag
COc1cc(/C=N/N=C(N)N)ccc1OCc1ccc(Cl)cc1 | 0 | 100* | 8 | -7 | i | -121
Cc1cc(C)nc(SCC(=O)OCC(=O)Nc2nc3ccccc3s2)n1 | 2 | i | 1 | 3 | i | 2
Cc1ccc(NC(=O)c2cc3c(s2)CCCC3)cc1S(=O)(=O)Nc1ccccc1Cl | 2 | i | -5 | 2 | i | -42
COc1cccc(-n2cc(CN(C)Cc3nc(Cc4cccc(F)c4)no3)cn2)c1 | -4 | i | 6 | 12 | i | -2
CCCCN(CCCC)S(=O)(=O)c1ccc(NC(=O)c2cccs2)cc1 | 4 | 100* | -4 | 0 | i | -1
COc1cccc(Nc2nc(-c3sc(C)nc3C)cs2)c1 | -3 | i | 2 | -7 | i | 12
Cc1ccccc1NS(=O)(=O)c1ccc(C(=O)N(C)CC(=O)Nc2ccccc2Br)cc1 | -1 | . | 1 | 9 | i | 88*
CC(=O)Nc1ccc(NC(=O)C(C)OC(=O)/C(C#N)=C/c2ccc(N(C)C)cc2)cc1 (configuration not stated) | 39 | i | -118 | 80* | i | -43
Cc1ccc2[nH]c3c(c2c1)CCN1C(=O)OC(C)(C)C31C (configuration not stated) | -1 | i | -4 | 1 | i | -11
